Source: PubChem BioAssay
GC-A act = GC-A (human) enzyme activation. 370,000 tested, 0.14% active. AID 1671463. HEK293 GC-A cells, cGMP TR-FRET, EC30 ANP; 0% at EC30 ANP, 100% saturating ANP. activation, % at 10 µM. P16066; in the data active = activation above about 40%
bovine MsrA act = activators of bovine methionine sulfoxide reductase A; purified bovine MsrA, absorbance read-out; activation, % at 10.6 µM; 360,000 tested, 0.3% active; AID 602163; in the data active = activation above about 7.5%
m5-HT2A agonist = activates the mouse 5-HT2A serotonin receptor | CHO-K1 mHTR2A beta-arrestin complementation, luminescence; percent of 30 µM serotonin response | activation, % at 7.6 µM | 360,000 tested, 0.66% active | AID 624169;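 active = activation above a run cutoff, the mean activation of all tested compounds plus 3 SD, cut at about 14% in these data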
MsrA inhibitor = bovine MsrA inhibition | purified bovine MsrA, absorbance read-out | inhibition, % at 15.5 µM | 360,000 tested, 0.75% active | AID 651718; in the data active = inhibition above about 4.5%
NPR2 activator = GC-B (human) receptor activation. P20594. HEK293-GC-B cells, CNP EC30, cGMP TR-FRET; 0% at EC30 CNP, 100% saturating CNP. activation, % at 10 µM. 370,000 tested, 0.11% active;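 active = activation at 10 µM reaching about 35% in either raw or pattern-adjusted values, limit read from the data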
OPRM1 ag = OPRM1 agonism in mouse HTR2A counterscreen. 2,300 tested, 5.3% active. U2OS OPRM1 beta-arrestin PathHunter, luminescence; DMSO 0%, DAMGO 9.3 µM 100%. shares compounds with m5-HT2A agonist. activation, % at 9.3 µM. AID 624380;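 active = mean activation above the mean of DMSO-only wells plus 3 SD, cut at about 0.5% in these data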
m5-HT2A ag conf = mouse HTR2A agonism confirmed; shares compounds with m5-HT2A agonist; CHO-K1 PathHunter beta-arrestin recruitment, luminescence; DMSO 0%, 30 µM serotonin 100%; activation, % at 7.6 µM; 2,300 tested, 19% active; AID 624381;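 active = mean activation across triplicates above the hit threshold derived in the original primary screen, cut at about 15% in these data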
Each line names hits and unclear results; the compound was inactive in the other large screens (follow-up assays come after a bar, where shown); ! = a repeat was not active. This is a sample that favours compounds with a hit; in the whole collection about 1.8% have one here.

CCc1nc2ccc(C(=O)N3CCN(S(=O)(=O)CC)CC3)cn2c1N(C)CCC(C)C	none
c1csc(CNc2ncnc3ccc(-c4ccc5c(c4)OCO5)cc23)n1	none (no result: bovine MsrA act, m5-HT2A agonist, MsrA inhibitor)
Cc1cccc(NS(=O)(=O)c2ccc(NC(=O)N3CCCCC3)cc2)c1	m5-HT2A agonist 14.8 | OPRM1 ag inactive | m5-HT2A ag conf inactive
COCCNC(=O)COC(=O)/C=C/c1c(C)nn(Cc2ccc(Cl)cc2Cl)c1Cl	m5-HT2A agonist 35 | OPRM1 ag inactive | m5-HT2A ag conf inactive
Cc1cc(C)n2nc(CNS(=O)(=O)c3ccc(C(C)(C)C)cc3)nc2n1	m5-HT2A agonist 22 | OPRM1 ag inactive | m5-HT2A ag conf inactive
CC1=C(C(=O)OCC2CCCCC2)C(c2cccc(O)c2)NC(=O)N1 (stereo not given)	none (no result: GC-A act, MsrA inhibitor, NPR2 activator)
COC(=O)C1=C(C)N(Cc2cccc(C(F)(F)F)c2)C(=NCc2cc(OC)c(OC)c(OC)c2)NC1c1ccc(F)cc1 (stereo not given)	none (no result: bovine MsrA act, m5-HT2A agonist)
O=C(NCCCc1ccccc1)c1cccc(S(=O)(=O)N2CCOCC2)c1	m5-HT2A agonist 15 | OPRM1 ag inactive | m5-HT2A ag conf inactive
CCO[C@H]1OC(C(=O)O)=C[C@@H](c2ccccc2)[C@@H]1CCCO	m5-HT2A agonist 15.4 | OPRM1 ag inactive | m5-HT2A ag conf inactive
CCOc1ccc(N(CC(=O)Nc2c(C)n(C)n(-c3ccccc3)c2=O)S(=O)(=O)c2ccc(C(C)(C)C)cc2)cc1	none (no result: bovine MsrA act, m5-HT2A agonist, MsrA inhibitor)
Cc1ccc(S(=O)(=O)N(C)C[C@H]2Oc3ncc(-c4ccccc4)cc3C(=O)N([C@@H](C)CO)C[C@@H]2C)cc1	none
Nn1c(SCc2cccc3ccccc23)nnc1-c1cc(-c2ccc(Cl)cc2)n[nH]1	none (no result: bovine MsrA act, m5-HT2A agonist, MsrA inhibitor)
O=C(N/N=C/c1ccc(OC(=O)c2ccccc2)c([N+](=O)[O-])c1)c1ccc(O)cc1	m5-HT2A agonist 16.3 | OPRM1 ag inactive | m5-HT2A ag conf inactive
CCCCn1nnnc1C(c1cc2ccccc2o1)N1CCN(C/C=C/c2ccccc2)CC1 (stereo not given)	none
O=C(C[C@H]1C/C=C\CCC(=O)OC[C@H]2CCCN2C1=O)NCCO	m5-HT2A agonist 19.5 | OPRM1 ag inactive | m5-HT2A ag conf inactive
O=C(CNS(=O)(=O)c1ccc(Br)cc1)N1CCN(Cc2ccccc2)CC1	m5-HT2A agonist 15 | OPRM1 ag inactive | m5-HT2A ag conf 17
CNC(=O)Oc1ccc2c(c1)[C@]1(C)CCN(C)[C@@H]1N2C	m5-HT2A agonist 20! | OPRM1 ag inactive | m5-HT2A ag conf inactive
CN(Cc1nc(-c2ccccc2)no1)C(=O)c1ccco1	m5-HT2A agonist 15.5 | OPRM1 ag inactive | m5-HT2A ag conf inactive
Cc1ccc(C(C(=O)NCc2ccccc2)N(C(=O)c2csnn2)C2CC2)cc1 (stereo not given)	m5-HT2A agonist 19 | OPRM1 ag inactive | m5-HT2A ag conf inactive
COC(=O)Nc1ncc(CN2CCc3ccccc3C2)s1	none
CCOC(=O)N(C)c1c(CC)nc2c(OCCC3CCCCC3)cccn12	none
COc1ccc(OC)c2c1sc(=NC(=O)c1ccco1)n2C	none
O=C1CSc2ccc(C(=O)N3CCCC(C(=O)N4CCOCC4)C3)cc2N1 (stereo not given)	none (no result: bovine MsrA act, m5-HT2A agonist, MsrA inhibitor)
CCN(CCCNC(=O)C1CCCN(S(=O)(=O)c2cnc[nH]2)C1)c1ccccc1 (stereo not given)	m5-HT2A agonist 18 | OPRM1 ag inactive | m5-HT2A ag conf inactive
CCCN(CCC)Cc1c(C(=O)N/N=C/c2ccc(C)o2)nnn1-c1nonc1N	none
O=C(NC1CCCC1)C1CCN(S(=O)(=O)c2ccc3[nH]c(=O)oc3c2)CC1	none (no result: bovine MsrA act, m5-HT2A agonist, MsrA inhibitor)
COc1cc(C(=O)N2CCC(N3CCCCCC3)CC2)cc(OC)c1OC	m5-HT2A agonist 15 | OPRM1 ag inactive | m5-HT2A ag conf inactive
Cc1ccccc1NC(=O)CN1CCN(c2nc(-c3ccccc3)cs2)CC1	none (no result: bovine MsrA act, m5-HT2A agonist, MsrA inhibitor)
Cc1ccc(S(=O)(=O)NC2=NCN(CCN3CCOCC3)CN2)cc1	m5-HT2A agonist 16.6 | OPRM1 ag inactive | m5-HT2A ag conf inactive
CCOC(=O)c1cccc(NC(=O)c2cccnc2)c1	none
O=C(Nc1ccn(CCCN2CCN(Cc3ccc(F)cc3)CC2)c(=O)n1)OCc1ccccc1	none
Cc1ccccc1Cn1cc(COC(=O)NCCc2ccccc2)nn1	none (no result: bovine MsrA act, m5-HT2A agonist, MsrA inhibitor)
CSc1nc(SCC(=O)NCc2ccco2)c2c3c(sc2n1)COC(C)(C)C3	m5-HT2A agonist 19.4 | OPRM1 ag inactive | m5-HT2A ag conf inactive
CCOCCn1c(=O)c2c(nc3n2CC(C)CN3CCc2ccccc2)n(C)c1=O (stereo not given)	m5-HT2A agonist 15 | OPRM1 ag inactive | m5-HT2A ag conf inactive
O=C(O)CNC(=O)/C(=C\c1ccc2c(c1)OCO2)NC(=O)c1ccc(Br)cc1	none
COC(=O)C1=C(C)N(Cc2ccc(C(F)(F)F)cc2)C(=NCc2ccccc2)NC1c1ccc(Cl)cc1 (stereo not given)	none (no result: bovine MsrA act, m5-HT2A agonist)
COC(=O)C1CCN(CC(=O)Nc2ccc3c(c2)OCCO3)CC1	m5-HT2A agonist 32 | OPRM1 ag inactive | m5-HT2A ag conf 42
O=C(NN=Cc1ccc(F)cc1)c1ccccc1NS(=O)(=O)c1cccs1	none
Cc1cc(C)c(OCC(=O)OCC(=O)N2CCN(C(=O)c3ccco3)CC2)c(C)c1	m5-HT2A agonist 18.8 | OPRM1 ag inactive | m5-HT2A ag conf inactive
C=CCNC(=O)/C(=C\C=C\c1ccccc1)NC(=O)c1ccccc1Cl	none
CC(C)CN1C(=O)C[C@]2(C(=O)N(C)c3ccc(NC(=O)C(C)(C)C)cc32)C1c1ccccc1 (stereo not given in full)	none (no result: bovine MsrA act, m5-HT2A agonist, MsrA inhibitor)
CCOC(=O)[C@]12CCCC=C1N(CCCOC)C(=O)[C@@H]2CC(=O)NCc1ccc(OC)c(OC)c1	none (no result: bovine MsrA act, m5-HT2A agonist, MsrA inhibitor)
CCCN1CN=C(NS(=O)(=O)c2ccc(C)cc2)NC1	none
CCn1c(SCC(=O)c2cccs2)nnc1-c1ccco1	m5-HT2A agonist 16.3 | OPRM1 ag inactive | m5-HT2A ag conf inactive
Cc1ccnc(NC(=O)c2cccc(NC(=O)CC3SC(N4CCCCC4)=NC3=O)c2)c1 (stereo not given)	m5-HT2A agonist 14.7 | OPRM1 ag inactive | m5-HT2A ag conf inactive
O=C(NCC(c1ccco1)N1CCN(c2ccccc2F)CC1)c1ccco1 (stereo not given)	m5-HT2A agonist 15.2 | OPRM1 ag inactive | m5-HT2A ag conf 36.4
CCOc1ccccc1N1CCN(Cc2ccc(Br)s2)CC1	m5-HT2A agonist 48 | OPRM1 ag inactive | m5-HT2A ag conf 26
C=CCN(CC#CC(=C)C)Cc1ccccc1	none (no result: bovine MsrA act, m5-HT2A agonist, MsrA inhibitor)
Oc1cc2c(c(Cl)c1O)CCNCC2c1ccccc1 (stereo not given)	m5-HT2A agonist 24 | OPRM1 ag inactive | m5-HT2A ag conf 100
COc1ccc(C(c2nnnn2C2CCCC2)N2CCN(c3ccccc3)CC2)cc1 (stereo not given)	none
CCCn1c(N2CCN(Cc3ccc(Cl)cc3)CC2)nc2ccccc21	m5-HT2A agonist 22 | OPRM1 ag inactive | m5-HT2A ag conf inactive
CCCN(CC1CC1)C(=O)c1ccc(CNC(=O)c2cccc(Br)c2)cc1	none (no result: bovine MsrA act, m5-HT2A agonist, MsrA inhibitor)
COc1ccc(-c2cc(-c3nnc4sc(-c5cccs5)nn34)[nH]n2)cc1	none (no result: bovine MsrA act, m5-HT2A agonist, MsrA inhibitor)
